Records with an inconclusive call do not appear. Where a call stands in place of a potency, no number is given. Activity calls are given as the source filed them. Calls follow the shape of the full dose curve.
Assay: Validation screen for inhibitors of Lassa infection (AID 463096)
Details: Lassa virus infection, cell-based; series mostly up to 46.1 µM
With `NS(=O)(=O)c1cc2c(cc1Cl)NCNS2(=O)=O` the Potency was “inactive”.
For `O=C1CC2(CCCC2)CC(=O)N1CCCCN1CCN(c2ncccn2)CC1`, the Potency was “inactive”.
For `O=C(O)CP(=O)(O)O`, the Potency was “inactive”.
For `Fc1ccc(C(c2ccc(F)cc2)N2CCN(C/C=C/c3ccccc3)CC2)cc1`, the Potency was “inactive”.
In the case of `CC(N)C(=O)OC(C)(C)Cc1ccc(Cl)cc1` (stereo not drawn), the Potency was “inactive”.
For `COc1nc(C)nc(Cl)c1NC1=NCCN1`, the Potency was “inactive”.
In the case of `CCCn1cnc2c1c(=O)n(CCCCC(C)=O)c(=O)n2C`, the Potency was “inactive”.
For `NCCc1ccc(O)c(O)c1`, the Potency was “inactive”.
In the case of `NC(=O)CN1CCCC1=O`, the Potency was “inactive”.
In the case of `CN(C)CCC(c1ccccc1)c1ccccn1` (stereo not drawn), the Potency was “inactive”.
For `Cc1cc(C(C)(C)C)c(O)c(C)c1CC1=NCCN1`, the Potency was “inactive”.
In the case of `O=C(Nc1ccc([N+](=O)[O-])cc1Cl)c1cc(Cl)ccc1O`, the Potency was 5.01 µM (active).
For `CCCCC1C(=O)N(c2ccccc2)N(c2ccccc2)C1=O`, the Potency was “inactive”.
With `c1ccc2nc(N3CCNCC3)ccc2c1` the Potency was “inactive”.
In the case of `COc1ccc(C(=O)N2CCCC2=O)cc1`, the Potency was “inactive”.
For `C[C@]12CC[C@@H]3c4ccc(O)cc4CC[C@H]3[C@@H]1CCC2=O`, the Potency was “inactive”.
With `c1ccc([C@H]2CN3CCSC3=N2)cc1` the Potency was “inactive”.
For `Nc1c2c(nc3ccccc13)CCCC2O` (stereo not drawn), the Potency was “inactive”.
For `Cc1ccc(=O)n(-c2ccccc2)c1`, the Potency was “inactive”.
In the case of `CNC(=O)Oc1ccc2c(c1)[C@]1(C)CCN(C)[C@@H]1N2C`, the Potency was “inactive”.
With `c1cc(CN2CCCCC2)cc(OCCCNc2nc3ccccc3s2)c1` the Potency was “inactive”.
For `C[n+]1cc2c3c(ccc2c2ccc4cc5c(cc4c21)OCO5)OCO3`, the Potency was 2 µM (active).
With `O=C(O)c1nn(Cc2ccc(Cl)cc2Cl)c2ccccc12` the Potency was “inactive”.
Potency is read from the fitted curve at half-maximal effect.
